Screening results as filed in PubChem.
The list is not random: actives were taken first. Their share in the collection is about 6%.
D1 agonist – agonists of human D1 dopamine receptor | activation, % at 2 µM | hit rate 1% among 360,000 | HEK293 T-REx D1 cells, calcium flux, agonist mode | P21728; in the data active = activation above about 30%
Target sequence (P21728 whole entry, looked up): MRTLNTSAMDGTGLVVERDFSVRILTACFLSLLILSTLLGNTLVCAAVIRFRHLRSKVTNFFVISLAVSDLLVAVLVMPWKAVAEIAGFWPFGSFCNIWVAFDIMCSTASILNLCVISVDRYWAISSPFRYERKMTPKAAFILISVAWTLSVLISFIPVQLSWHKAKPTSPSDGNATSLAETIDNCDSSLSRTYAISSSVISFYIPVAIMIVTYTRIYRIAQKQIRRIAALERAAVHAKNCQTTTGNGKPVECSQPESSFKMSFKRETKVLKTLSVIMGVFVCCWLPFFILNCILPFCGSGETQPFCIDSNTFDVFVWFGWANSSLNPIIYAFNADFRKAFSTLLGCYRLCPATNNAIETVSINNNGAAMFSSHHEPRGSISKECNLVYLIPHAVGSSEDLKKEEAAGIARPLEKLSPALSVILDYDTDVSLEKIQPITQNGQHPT
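Tetracycline-induced HEK293 TREx D1 cells, force-coupled to calcium signalling, were dye-loaded with a no-wash calcium kit. Compound was pin-added after a 10 s baseline. Fluorescence was read kinetically at 1 cycle/s for 180 s, with calcium rises flagged as agonism.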
D3 ag – D3 dopamine receptor (human) agonism. P35462. AID 652048. D3R DiscoveRx beta-arrestin cells, luminescence, 90 min. max activation, %. hit rate 0.58% among 410,000; in the data active = max activation above about 30%
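Agonist mode: compounds and dopamine controls were applied to plated cells for 90 min at 37 degrees C after an overnight attachment at 1500 cells/well. Luminescent read-out followed 30 - 60 minutes at room temperature with DiscoveRx detection reagent.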
D1 potentiator – enhances dopamine response at the human D1 receptor. HEK293 TREx D1 cells, calcium flux, dopamine EC20 potentiation. AID 504651. hit rate 0.036% among 360,000. potentiation, % at 10 µM. P21728; in the data active = potentiation above about 30%
DRD3 antagonist – antagonists of human D3 dopamine receptor; max response, negative = inhibition, %; D3R cells, DiscoveRx beta-arrestin luminescence, antagonist mode; active compounds read low; AID 652054; P35462; hit rate 2.5% among 360,000; in the data active = max response below about -50%; inconclusive = no clear call, values can overlap the other calls
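Cells expressing the human receptor were seeded at 1500 cells/well, incubated overnight at 37 degrees C in 5% CO2, then exposed to library compounds with dopamine controls for 90 minutes at 37 degrees C before luminescent detection.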
D1 antag – blocks dopamine activation of the human D1 receptor; HEK293 TREx D1 cells, calcium flux, dopamine EC80; active compounds read low; AID 504652; P21728; activity change, negative = inhibition, % at 10 µM; hit rate 3.2% among 360,000; in the data active = activity change below about -30%
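Antagonism measured as reduced calcium response to an EC80 dopamine addition following 180 s compound pre-read; cells were inducible HEK293 Trex D1 plated overnight at 30 C, read kinetically at 1 cycle/sec.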
Hits are given with their value; – = inactive; ? = inconclusive; · = no result given.

SMILES	D1 agonist	D3 ag	D1 potentiator	DRD3 antagonist	D1 antag
O=C(CN1CCN(Cc2ccccc2)CC1)c1ccc(Br)cc1	–	–	–	-62	–
C[C@H](CO)N1C[C@H](C)[C@@H](CN(C)Cc2cccc(F)c2)Oc2cc(-c3cccc(C#N)c3)ccc2S1(=O)=O	·	–	·	–	·
CC(C)(C)OC(=O)CN1C(=O)S/C(=C\c2ccc(-c3cccc(C(=O)O)c3)o2)C1=O	–	·	–	·	–
CC1CCCCN1C(=O)CSc1n[nH]c(-c2ccccc2)n1 (configuration not stated)	–	–	–	·	-31
Cc1nc(C(=O)O)cc([N+](=O)[O-])c1C	·	–	·	–	·
Cc1ccc(NC(=O)CSc2cc(=O)n(C)c3ccc(Cl)cc23)c(Br)c1	–	–	–	·	–
O=C(NCCNCc1ccc(F)cc1)c1ccco1	–	–	–	-66	–
Cc1ccc(C(=O)Oc2ccc(Cl)c3cccnc23)cc1[N+](=O)[O-]	–	–	–	-126	–
Oc1ccc(Cl)cc1C1C=C(c2ccc3c(c2)OCO3)NC(c2cc(Br)ccc2F)N1 (configuration not stated)	31	·	–	·	–
O=C(/C=C/c1ccc(N2CCC(c3ccccc3)=N2)cc1)c1ccccc1	138	–	–	–	–
COc1ccc(C2CC(c3ccc(Br)cc3)=NN2C(=O)CCC(=O)O)cc1OC (configuration not stated)	–	–	–	–	–
Cc1ccc2ncccc2c1NS(=O)(=O)c1ccccc1	–	–	–	–	–
COc1ccccc1N1CCN(C2CCCN(S(=O)(=O)c3ccc(C)cc3)C2)CC1 (configuration not stated)	–	–	–	-80.1	–
O=C(Nc1ccc(Cl)cc1C(=O)c1ccccn1)c1ccccc1	·	–	·	–	·
CCNC(=O)C1(C)CCN1CCC(=O)c1ccc(C)cc1 (configuration not stated)	·	–	·	–	·
CCOc1ccc(OCCC(=O)OCC(=O)N2CCN(S(=O)(=O)c3ccc(Cl)cc3)CC2)cc1	–	–	–	–	-31.9
Cc1ccn2c(Nc3c(C)cccc3C)c(-c3ccsc3)nc2c1	–	–	–	·	–
C[C@@H]1CN([C@H](C)CO)C(=O)CCCn2nncc2CO[C@@H]1CN(C)C(=O)Nc1ccc2c(c1)OCO2	·	–	·	-60	·
Cc1ccc(-n2cc3c(c2-c2ccccc2Br)c(=O)n(C)c(=O)n3C)cc1N	–	–	–	·	–
CCC(NC(=S)NCc1ccc(F)cc1)c1ccc(C)cc1 (configuration not stated)	60	–	–	–	–
O=c1[nH]c(=O)n([C@H]2C[C@H](O)[C@@H](CO)O2)cc1I	–	–	–	–	–
CCOC(=O)Cc1csc(NS(=O)(=O)c2ccc3c4c(cccc24)C(=O)N3CC)n1	–	–	–	-66	–
COc1cc(/C=C/C(=O)OC2CC3CCC2(C)C3(C)C)ccc1O (configuration not stated)	–	–	–	-50	–
COc1ccccc1-c1nnc(C2CCN(S(=O)(=O)c3cccc([N+](=O)[O-])c3)CC2)o1	–	–	–	–	–
S=C(Nc1ccc(N2CCOCC2)cc1)Nc1ccc2nc(-c3ccco3)c(-c3ccco3)nc2c1	57	–	–	–	–
SMILES	D1 agonist	D3 ag	D1 potentiator	DRD3 antagonist	D1 antag
COc1ccc(Nc2oc(/C=C/c3cc(OC)c(OC)c(OC)c3)nc2C#N)cc1	–	–	–	·	–
Cc1cc(C)c2c(=O)[nH]c(SCc3ccc([N+](=O)[O-])cc3)nc2n1	–	–	–	-68.7	–
CCS(=O)(=O)N1CC(=O)N(c2ccc(C)c(C)c2)C(C)(C(=O)NC2CCCCCC2)C1 (configuration not stated)	–	–	–	·	–
Cc1ccccc1OCC(=O)Nc1ccc(Cc2ccncc2)cc1	–	–	–	?	-44
COc1ccc(C)cc1NC(=O)CSc1ccc(-c2ccco2)nn1	–	–	41.6	–	–
CC1=Nc2cc(Cl)ccc2Oc2ccccc21	–	–	–	–	–
O=C(CSc1nnc(Cc2ccccc2)n1Cc1ccccc1)NCc1ccco1	–	–	–	–	–
CCc1ccc(/C=N/n2c(COc3ccccc3)n[nH]c2=S)cc1	61	–	–	–	–
CCCCCN1CC(=O)N2Cc3[nH]c4ccccc4c3C[C@H]2C1=O	–	–	–	–	–
COc1ccc(S(=O)(=O)NCCc2nnc3ccc(SCC(=O)Nc4nc(C)cs4)nn23)cc1	–	–	–	–	–
O=C(CSc1ncc(-c2ccccc2)n1C1CCCC1)N1CCc2ccccc21	–	–	–	-85	–
Cc1nc(NCc2ccccc2)c2cc[nH]c2n1	–	–	–	–	-34
CCCCN1C(=O)C(CC(=O)NCCc2ccccn2)CC(C(=O)N(CC)CC)=C1C (configuration not stated)	·	–	·	–	·
COc1cc2c(-c3ccccc3O)nc3c(c(C)nn3-c3ccccc3)c2cc1OC	–	–	–	–	–
CCN(CCC(=O)Nc1ccc(Br)c(C)c1)Cc1ccccc1	–	–	–	-82	–
CCc1ccc(NC(=O)CSC2=C(C#N)C(c3ccco3)C3=C(CCCC3=O)N2)cc1 (configuration not stated)	–	–	–	–	-60.7
O=C(CCC1COc2ccccc2O1)Nc1cccnc1 (configuration not stated)	–	33	–	–	–
CNCCCCOc1ccccc1-c1ccccc1	38	–	–	-76	-48
CCN(CC)S(=O)(=O)c1ccc(C(=O)Nc2nnc(CSC)o2)cc1	–	–	–	–	–
CC(NC(=O)c1ccco1)C(=O)N1CCN(c2ccccc2)CC1 (configuration not stated)	–	–	–	–	–
CCOC(=O)/C=C(\C)Sc1cc(O)c2ccccc2c1O	–	–	–	-55	–
COc1ccc(NCc2nc3ccccc3n2CCOc2ccc(C)cc2)cc1	–	–	–	-52	–
O=[N+]([O-])c1c(NCCCO)cc(Sc2nc3ccccc3s2)c2nonc12	·	–	·	-89.9	·
COc1cc(OC)c2c(-c3ccccc3)cc(=O)oc2c1C(CCN1CCOCC1)c1ccc(N(C)C)cc1 (configuration not stated)	·	–	·	–	·
CN(C(=O)CSc1ncccn1)C1CCS(=O)(=O)C1 (configuration not stated)	·	–	·	–	·
COc1ccc(N=Nc2nc3cc(Br)c(Br)cc3n2C)c(OC)c1	88	–	–	–	–
CCN(CC)CCCOC(=O)C(c1ccccc1)c1ccccc1	–	–	–	-85	–
